“And” between values parts separate entries of the source, which are not always exact repeats. Equal values may be shown once. Inconclusive results are not listed. More than one record can exist for a structure, and the calls need not agree. The source made the active and inactive calls. The call rests on the fitted dose curve; in most records, active means well fitted curve in the direction sought with a large enough effect in the repeat runs; inconclusive means weak or mixed curves; inactive means no such curve, though single readings can be large; an effect the other way counts as inactive or inconclusive.
Experiments:
[1] = A CellTox Green Cytotoxicity Assay to monitor cytotoxicity in HEK293 cells - 40 hour (AID 1224871); further: nearly all actives have a fitted effect of over 45% in size
Procedure, shortened: (§1)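 Read-out: fluorescence of a cell-impermeant cyanine dye staining DNA of dead cells, proportional to cytotoxicity. HEK293, 600 cells/well with reagent, compound (23 nL DMSO) added after 5 h; reads at 0, 8, 16, 24, 32, 40 h.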

[2] = qHTS RealTime-Glo MT Cell Viability Assay in HEK293 cells - 16 hour (AID 1224872); further: nearly all actives have a fitted effect of over 50% in size
Procedure, shortened: (§2)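 Viability tracked continuously by luminescence as live cells reduce a prosubstrate for NanoLuc; HEK293 cells preincubated 5 h, compound-treated at 37 C, and read at 0, 8, 16, 24, 32 and 40 h.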

[3] = qHTS RealTime-Glo MT Cell Viability Assay in HEK293 cells - 40 hour (AID 1224874); settings: RealTime-Glo luminescence; max response: stronger effect = lower value; further: nearly all actives have a fitted effect of over 50% in size
Procedure, shortened: (§3)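 Luminescence readout at each listed time point; HEK293, 600 cells/well, RealTime-Glo MT reagent added with cells; compounds pinned (23 nL in DMSO) after 5 h at 37 C; continuous culture at 37 C.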

[4] = A CellTox Green Cytotoxicity Assay to monitor cytotoxicity in HEK293 cells - 24 hour (AID 1224875); further: nearly all actives have a fitted effect of over 45% in size
Procedure, shortened: as §1

[5] = A CellTox Green Cytotoxicity Assay to monitor cytotoxicity in HepG2 cells - 16 hour (AID 1224876); further: nearly all actives have a fitted effect of over 45% in size
Procedure, shortened: (§4)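 HepG2, 600 cells/well premixed w/ CellTox Green; 5 h settle, 37 C/5% CO2; pintool cpd add (DMSO); 37 C, 40 h; fluorescence read at 0, 8, 16, 24, 32, 40 h.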

[6] = qHTS RealTime-Glo MT Cell Viability Assay in HepG2 cells - 32 hour (AID 1224877); further: nearly all actives have a fitted effect of over 55% in size
Procedure, shortened: (§5)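 Viability was tracked continuously by NanoLuc luminescence from prosubstrate reduced by living HepG2 cells, at successive time points over 40 h of compound exposure. Cells with reagent were preincubated 5 h at 37 °C before compound addition.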

[7] = A CellTox Green Cytotoxicity Assay to monitor cytotoxicity in HepG2 cells - 24 hour (AID 1224878); further: nearly all actives have a fitted effect of over 45% in size
Procedure, shortened: as §4

[8] = A CellTox Green Cytotoxicity Assay to monitor cytotoxicity in HepG2 cells - 40 hour (AID 1224879); further: nearly all actives have a fitted effect of over 40% in size
Procedure, shortened: as §4

[9] = A CellTox Green Cytotoxicity Assay to monitor cytotoxicity in HEK293 cells - 32 hour (AID 1224881); further: nearly all actives have a fitted effect of over 40% in size
Procedure, shortened: as §1

[10] = A CellTox Green Cytotoxicity Assay to monitor cytotoxicity in HepG2 cells - 0 hour (AID 1224882); further: nearly all actives have a fitted effect of over 35% in size
Procedure, shortened: as §4

[11] = A CellTox Green Cytotoxicity Assay to monitor cytotoxicity in HepG2 cells - 32 hour (AID 1224883); further: nearly all actives have a fitted effect of over 50% in size
Procedure, shortened: as §4

[12] = A CellTox Green Cytotoxicity Assay to monitor cytotoxicity in HEK293 cells - 8 hour (AID 1224884); further: nearly all actives have a fitted effect of over 35% in size
Procedure, shortened: as §1

[13] = qHTS RealTime-Glo MT Cell Viability Assay in HepG2 cells - 16 hour (AID 1224885); further: nearly all actives have a fitted effect of over 50% in size
Procedure, shortened: as §5

[14] = qHTS RealTime-Glo MT Cell Viability Assay in HEK293 cells - 24 hour (AID 1224886); further: nearly all actives have a fitted effect of over 50% in size
Procedure, shortened: as §2

[15] = qHTS RealTime-Glo MT Cell Viability Assay in HEK293 cells - 8 hour (AID 1224887); further: nearly all actives have a fitted effect of over 50% in size
Procedure, shortened: as §3

[16] = A CellTox Green Cytotoxicity Assay to monitor cytotoxicity in HEK293 cells - 16 hour (AID 1224888); further: nearly all actives have a fitted effect of over 35% in size
Procedure, shortened: as §1

[17] = qHTS RealTime-Glo MT Cell Viability Assay in HepG2 cells - 0 hour (AID 1224889); further: nearly all actives have a fitted effect of over 50% in size
Procedure, shortened: as §5

[18] = A CellTox Green Cytotoxicity Assay to monitor cytotoxicity in HepG2 cells - 8 hour (AID 1224890); further: nearly all actives have a fitted effect of over 45% in size
Procedure, shortened: as §4

[19] = qHTS RealTime-Glo MT Cell Viability Assay in HepG2 cells - 8 hour (AID 1224873); further: nearly all actives have a fitted effect of over 55% in size
Procedure, shortened: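 Real-time viability: cells seeded at 600 per well together with NanoLuc and cell-permeant prosubstrate, compounds added after 5 h incubation. Luminescence tracked at 0, 8, 16, 24, 32 and 40 h of exposure.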

[20] = qHTS RealTime-Glo MT Cell Viability Assay in HEK293 cells - 0 hour (AID 1224880); further: nearly all actives have a fitted effect of over 45% in size
Procedure, shortened: as §3
Potency means the concentration at half of the fitted maximal effect.

SMILES	Potency [1]	Potency [2]	Potency [3]	Potency [4]	Potency [5]	Potency [6]	Potency [7]	Potency [8]	Potency [9]	Potency [10]	Potency [11]	Potency [12]	Potency [13]	Potency [14]	Potency [15]	Potency [16]	Potency [17]	Potency [18]	Potency [19]	Potency [20]
CCN(CC)CCNC(=O)c1c(C)[nH]c(/C=C2\C(=O)Nc3ccc(F)cc32)c1C	23.9 µM (active)	10.7 µM (active)	8.49 µM (active)	23.9 µM (active)	21.3 µM (active)	19 µM (active)	19 µM (active)	9.52 µM (active)	23.9 µM (active)	21.3 µM (active)	10.7 µM (active)	23.9 µM (active)	21.3 µM (active)	9.52 µM (active)	21.3 µM (active)	23.9 µM (active)	inactive	19 µM (active)	–	–
CS(=O)(=O)CCNCc1ccc(-c2ccc3ncnc(Nc4ccc(OCc5cccc(F)c5)c(Cl)c4)c3c2)o1	inactive	19 µM (active)	–	inactive	inactive	–	–	–	inactive	inactive	–	inactive	21.3 µM (active)	21.3 µM (active)	21.3 µM (active)	inactive	8.49 µM (active)	inactive	23.9 µM (active)	0.674 µM (active)
Oc1ccc(Cl)cc1Sc1cc(Cl)ccc1O	38.8 µM (active) and inactive	21.8 µM (active)	19.5 µM (active) and 23.9 µM (active)	–	inactive	–	43.6 µM (active)	48.9 µM (active) and 26.8 µM (active)	43.6 µM (active) and inactive	inactive	48.9 µM (active) and 26.8 µM (active)	inactive	–	–	24.5 µM (active)	–	inactive	inactive	–	inactive
Oc1ccc2cc(SSc3ccc4cc(O)ccc4c3)ccc2c1	49 µM (active) and 24.5 µM (active)	49 µM (active)	–	–	inactive	inactive	inactive	inactive and 21.9 µM (active)	43.7 µM (active) and 19.5 µM (active)	inactive	–	–	inactive	–	39 µM (active)	–	inactive	inactive	inactive	inactive
On1ccccc1=S	1.09 µM (active)	3.85 µM (active)	–	–	1.93 µM (active)	0.485 µM (active)	0.432 µM (active)	0.385 µM (active)	1.22 µM (active)	inactive	0.385 µM (active)	–	–	–	–	inactive	inactive	inactive	–	inactive
NC(=O)C1(N2CCCCC2)CCN(CCCN2c3ccccc3CCc3ccc(Cl)cc32)CC1	26.8 µM (active)	21.3 µM (active)	21.3 µM (active)	–	26.8 µM (active)	23.9 µM (active)	23.9 µM (active)	23.9 µM (active)	–	inactive	23.9 µM (active)	–	–	21.3 µM (active)	23.9 µM (active)	–	inactive	–	–	–
CC1=C(/C=C/C(C)=C/C=C/C(C)=C/C=O)C(C)(C)CCC1	38.7 µM (active)	19.4 µM (active)	19.4 µM (active)	38.7 µM (active)	–	–	54.6 µM (active)	48.7 µM (active)	38.7 µM (active)	inactive	48.7 µM (active)	48.7 µM (active)	48.7 µM (active)	17.3 µM (active)	–	43.4 µM (active)	inactive	–	–	–
CC(C)(C)C(=O)OCOC(=O)C1N2C(=O)CC2S(=O)(=O)C1(C)C (stereo not drawn)	inactive	inactive	–	inactive	–	inactive	–	inactive	inactive	inactive	–	inactive	inactive	inactive	inactive	inactive	inactive	–	inactive	inactive
CCCN(CCC)C(=O)C(CCC(=O)OCCCN1CCN(CCOC(=O)Cc2c(C)n(C(=O)c3ccc(Cl)cc3)c3ccc(OC)cc23)CC1)NC(=O)c1ccccc1 (stereo not drawn)	inactive	21.3 µM (active)	–	inactive	23.9 µM (active)	–	23.9 µM (active)	23.9 µM (active)	inactive	inactive	–	inactive	–	–	23.9 µM (active)	inactive	inactive	–	–	inactive
O=S1(=O)CC(Cl)(Cl)C(Cl)(Cl)C1	1.95 µM (active)	4.9 µM (active)	–	–	11 µM (active)	6.16 µM (active)	9.77 µM (active)	6.92 µM (active)	–	inactive	7.76 µM (active)	–	6.92 µM (active)	–	12.3 µM (active)	–	inactive	13.8 µM (active)	8.71 µM (active)	inactive
O=C(Oc1ccccc1)c1ccccc1C(=O)Oc1ccccc1	inactive	inactive	–	inactive	inactive	inactive	inactive	inactive	–	inactive	inactive	inactive	–	inactive	inactive	inactive	–	inactive	–	inactive
C=CC(=O)OCC(CO)(COC(=O)C=C)COC(=O)C=C	2.76 µM (active) and 9.77 µM (active)	5.51 µM (active)	–	43.6 µM (active)	inactive	–	9.81 µM (active)	11 µM (active) and 24.5 µM (active)	15.5 µM (active)	inactive	9.81 µM (active)	inactive	–	4.91 µM (active)	6.19 µM (active) and inactive	inactive	inactive	inactive	–	inactive

Source: PubChem BioAssay (Tox21)
